Screens as filed in PubChem.
Pol eta inh-1 – qHTS for Inhibitors of Polymerase Eta; DNA polymerase eta (Homo sapiens), Q9Y253; recombinant Pol eta, fluorescent DNA replication assay; Potency, µM (highest dose often 114 µM), most hits filed as inhibitors; actives 1.2% (n = 390,000); AID 588591, 2011
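Fluorescent replication assay: 50 nM final substrate added after a 15 min room-temperature compound preincubation with 10 nM enzyme. Signal taken at 0 min and again at 10 min.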
POLB inh – qHTS Assay for Inhibitors of DNA Polymerase Beta; Pol beta primer extension/strand displacement, fluorescence kinetic; actives 1.3% (n = 340,000); AID 485314, 2010; P06746; Potency, µM (doses to about 114 µM), actives largely listed as inhibitors
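10 nM enzyme + cpd, 15 min RT; start with substrate 50 nM final; read 0 min and after 10 min RT. Corrected, normalized data; 4-parameter Hill curve fit.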
Pol kappa inh-1 – qHTS for Inhibitors of Polymerase Kappa; purified Pol kappa, fluorescent DNA synthesis assay, 10 min; Potency, µM (titrated, usually from 107 µM), most hits filed as inhibitors; actives 0.53% (n = 400,000)
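Kinetic fluorescence screen: compound preincubated 15 min RT with 10 nM enzyme; 50 nM substrate (final) initiates; reads at 0/10 min.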
POLI inh – qHTS for Inhibitors of Polymerase Iota; actives 1% (n = 390,000); Potency, µM (top dose mostly 115 µM), usual class: inhibitors; DNA polymerase iota (Homo sapiens), Q9UNA4; Pol iota fluorescent replication assay, 10 min; AID 588590, 2011
Target sequence (Q9UNA4 whole entry, looked up): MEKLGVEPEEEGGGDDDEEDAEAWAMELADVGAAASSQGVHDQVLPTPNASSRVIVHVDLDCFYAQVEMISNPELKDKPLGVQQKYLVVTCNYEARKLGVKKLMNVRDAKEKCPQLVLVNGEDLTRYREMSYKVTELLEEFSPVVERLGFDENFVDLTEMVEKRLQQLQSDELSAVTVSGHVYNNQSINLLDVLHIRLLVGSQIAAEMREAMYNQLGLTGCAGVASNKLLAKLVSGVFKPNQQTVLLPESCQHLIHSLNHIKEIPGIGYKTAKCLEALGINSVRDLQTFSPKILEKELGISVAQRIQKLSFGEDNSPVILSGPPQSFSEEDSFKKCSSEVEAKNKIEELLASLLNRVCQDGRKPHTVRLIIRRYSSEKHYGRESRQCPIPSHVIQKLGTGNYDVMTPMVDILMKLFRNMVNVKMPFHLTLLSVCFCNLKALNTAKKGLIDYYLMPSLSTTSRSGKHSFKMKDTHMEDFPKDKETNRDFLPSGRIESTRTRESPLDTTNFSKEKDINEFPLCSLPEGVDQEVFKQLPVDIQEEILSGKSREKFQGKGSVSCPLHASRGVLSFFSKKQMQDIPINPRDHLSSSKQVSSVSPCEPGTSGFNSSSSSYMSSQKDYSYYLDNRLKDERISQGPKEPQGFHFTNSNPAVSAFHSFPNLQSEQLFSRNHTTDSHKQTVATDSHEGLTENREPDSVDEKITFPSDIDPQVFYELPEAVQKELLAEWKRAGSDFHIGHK
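Fluorescent replication assay read twice, at 0 min and 10 min after adding 50 nM (final) substrate. Enzyme (10 nM) and compounds were first incubated 15 min at room temperature; enzyme-free buffer wells were negative controls.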
WRN inhibitor – qHTS for Inhibitors of WRN Helicase. Bifunctional 3'-5' exonuclease/ATP-dependent helicase WRN (Homo sapiens), Q14191. WRN helicase unwinding, fluorescent forked duplex, kinetic. Potency, µM (series often up to 114 µM), most hits filed as inhibitors. actives 0.46% (n = 360,000). AID 651768, 2012; also: nearly all actives have a fitted effect of over 55% in size
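WRN at 20 nM final preincubated with compound 15 min at room temperature; reaction started with 100 nM fluorophore/quencher forked duplex oligonucleotide and 2 mM ATP final. Unwinding followed kinetically by red fluorescence (ex 525, em 598 nm).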
FEN1 inh – qHTS Assay for the Inhibitors of Human Flap endonuclease 1 (FEN1). P39748. Recombinant FEN1 flap cleavage, fluorescence, 15 min. Potency, µM (series often up to 114 µM), usual class: inhibitors. actives 0.35% (n = 390,000). AID 588795, 2011; also: nearly all actives have a fitted effect of over 65% in size
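Nuclease activity of 10 nM FEN1 was measured after 15 min of room-temperature exposure to titrated compounds, by adding 50 nM flap substrate and reading plates at 0 and 15 min.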
TbPGK inh – qHTS for inhibitors of Phosphogylcerate Kinase: Hit Validation Screen | shares compounds with Pol kappa inh-1 | TbPGK coupled GAPDH assay, Kinase-Glo luminescence | Potency, µM (titrated, usually from 57.5 µM), most hits filed as inhibitors | actives 79% (n = 500) | AID 686980, 2013; also: nearly all actives have a fitted effect of over 65% in size
Pol iota confirm – qHTS for Inhibitors of Polymerase Iota: Confirmatory Assay for Cherry-picked Compounds | Potency, µM, usual class: inhibitors | Pol iota primer extension, TAMRA/BHQ fluorescence | AID 720496, 2013 | shares compounds with Pol kappa inh-1 | actives 77% (n = 1,500)
Pol kappa inh-2 – qHTS for Inhibitors of Polymerase Kappa: Confirmatory Assay for Cherry-picked Compounds. shares compounds with Pol eta inh-1. purified Pol-kappa, fluorescent strand-displacement substrate. Potency, µM, usual class: inhibitors. actives 76% (n = 920). AID 720501, 2013
Pol eta inh-2 – qHTS for Inhibitors of Polymerase Eta: Confirmatory Assay for Cherry-picked Compounds | AID 720502, 2013 | actives 64% (n = 2,600) | shares compounds with Pol eta inh-1 | Potency, µM, usual class: inhibitors | Pol eta primer extension, TAMRA/BHQ fluorescence, 10 min
Numbers stand for hits; n = inactive; u = inconclusive; x = not tested or not shown. In the library only some 2.4% were active in any assay of this set; here they are far more common. Calls follow the shape of the dose curve; as a rule, active = well fitted curve in the direction sought with a large enough effect; inconclusive = small, poorly fitted or top-dose-only effect, or another doubt; inactive = no such curve, though single readings can be large; an effect the other way counts as inactive or inconclusive.

SMILES	Pol eta inh-1	POLB inh	Pol kappa inh-1	POLI inh	WRN inhibitor	FEN1 inh	Pol iota confirm	Pol eta inh-2	others
O=C(NCCCN1CCOCC1)c1cc(-c2ccco2)nc2ccccc12	11µM	x	79µM	10µM	50µM	u	34	38	Pol kappa inh-2=17
Cc1ccc(S(=O)(=O)Nc2ccc(O)c(Sc3ncn[nH]3)c2)cc1	n	n	n	n	n	n	x	x
Cc1ccc(C)c(NC(=O)CSc2nncn3c2cc2sccc23)c1	n	n	n	n	x	n	x	x
Cc1cc(C(=O)O)ccc1-c1ccc(/C=C2\NC(=O)N(Cc3ccc(F)cc3)C2=O)o1	7.08µM	u	28.2µM	u	u	u	16.8	16.9
O=C(O)CC/C(=C\c1ccc(N2CCCC2)c([N+](=O)[O-])c1)c1nc2ccccc2s1	56µM	n	u	u	u	u	75	x
O=C(C1COc2ccccc2O1)N1CCc2ccccc21 (stereo unspecified)	79µM	32µM	u	45µM	u	n	75	u
NC1=C(Cl)C(=O)c2ccc(S(N)(=O)=O)cc2C1=O	10µM	x	n	4µM	u	n	75	38
O=C(N/N=C/c1c[nH]c2ccccc12)c1sc2ccccc2c1Cl	n	n	n	n	n	n	x	x
FC(F)(F)C1=Nc2cccc3cccc(c23)N1	2.2µM	x	6.3µM	1.6µM	u	50µM	17	21	Pol kappa inh-2=7.5
CCOc1ccc(/C=C/c2cc[n+](C)c3ccccc23)cc1OCC	x	x	n	n	x	n	x	x
CCc1cc2cc3c(cc2nc1SCC(=O)Nc1c[nH]c(=O)[nH]c1=O)OCO3	n	n	n	n	n	n	x	x
Cc1cc(N/N=C/c2ccc(O)cc2)nc(NS(=O)(=O)c2ccccc2)n1	20µM	17.8µM	u	u	n	n	x	u	TbPGK inh=5.17µM
COc1ccc(-n2c(=O)c3c(c4cc(OC)ccc4n3C)n(Cc3cc(C)ccc3C)c2=O)cc1	n	n	n	n	x	n	x	x
